# Data: the supplement of paper PMC11732987, “Enantioselective OTUD7B fragment discovery through chemoproteomics screening and high-throughput optimisation” (Communications Chemistry, 2025)
# Unmarked numbers belong to inactive results.
# Experiments:
# Experiment in all cases: log2 ratio of Biotin-Ahx-Ub-VS probe labelling (fragment/DMSO); higher = less target engagement (more negative = stronger competition), active = hit call of the paper (q ≤ 0.05, log2 ratio ≤ -1)
# Conditions in all cases: compound concentration: 200 uM; treatment time: 3 h
# USP19 = target: T1, USP19 (UniProt O94966)
# T1 sequence (whole entry): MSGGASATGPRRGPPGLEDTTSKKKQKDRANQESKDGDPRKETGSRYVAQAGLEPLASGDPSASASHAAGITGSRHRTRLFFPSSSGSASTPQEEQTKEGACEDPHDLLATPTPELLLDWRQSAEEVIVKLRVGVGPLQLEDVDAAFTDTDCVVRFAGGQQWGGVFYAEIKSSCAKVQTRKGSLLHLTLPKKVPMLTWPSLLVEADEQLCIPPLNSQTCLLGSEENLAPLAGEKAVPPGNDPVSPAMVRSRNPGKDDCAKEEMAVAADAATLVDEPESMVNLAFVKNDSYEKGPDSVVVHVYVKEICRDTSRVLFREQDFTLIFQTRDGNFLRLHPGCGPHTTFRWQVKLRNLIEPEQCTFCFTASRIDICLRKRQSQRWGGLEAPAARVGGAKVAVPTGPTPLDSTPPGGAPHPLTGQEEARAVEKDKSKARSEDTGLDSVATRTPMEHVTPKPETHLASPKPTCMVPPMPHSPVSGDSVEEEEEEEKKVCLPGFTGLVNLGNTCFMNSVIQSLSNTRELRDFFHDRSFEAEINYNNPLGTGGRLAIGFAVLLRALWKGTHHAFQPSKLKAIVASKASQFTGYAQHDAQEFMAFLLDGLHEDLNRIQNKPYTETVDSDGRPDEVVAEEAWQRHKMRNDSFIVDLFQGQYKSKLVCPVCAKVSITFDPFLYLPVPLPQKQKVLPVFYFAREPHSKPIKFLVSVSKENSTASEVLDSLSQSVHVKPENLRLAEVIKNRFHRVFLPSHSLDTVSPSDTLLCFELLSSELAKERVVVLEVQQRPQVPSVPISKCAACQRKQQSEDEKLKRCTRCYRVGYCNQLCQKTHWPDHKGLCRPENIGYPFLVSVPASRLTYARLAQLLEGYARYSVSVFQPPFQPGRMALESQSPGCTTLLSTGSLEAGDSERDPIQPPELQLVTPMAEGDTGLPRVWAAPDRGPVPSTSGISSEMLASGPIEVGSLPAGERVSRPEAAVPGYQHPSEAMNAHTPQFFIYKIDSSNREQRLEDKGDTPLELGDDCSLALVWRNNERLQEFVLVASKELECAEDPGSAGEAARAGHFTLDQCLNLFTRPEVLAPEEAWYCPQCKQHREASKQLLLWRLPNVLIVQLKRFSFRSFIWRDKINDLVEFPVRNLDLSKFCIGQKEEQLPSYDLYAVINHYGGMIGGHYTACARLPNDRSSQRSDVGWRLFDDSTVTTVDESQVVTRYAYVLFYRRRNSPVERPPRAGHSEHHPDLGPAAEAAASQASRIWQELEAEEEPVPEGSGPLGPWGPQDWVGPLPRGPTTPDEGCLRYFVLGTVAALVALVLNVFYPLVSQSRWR
# Procedure, shortened: (§1)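 The table lists average log2 ratios of fragment over vehicle, from an unpaired t-test on global-median-normalised Spectronaut label-free quantities. Proteins with ≥2 unique peptides were used. Samples were HEK293T lysate (495 µg) treated in triplicate with fragment at 200 µM or vehicle for 3 h, then with Biotin-Ahx-Ub-VS (0.5 µM final) for 1 h, with labelled DUBs NeutrAvidin-enriched and run by diaPASEF LC-MS/MS.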
# USP24 = USP24 (UniProt Q9UPU5)
# Chain of USP24 (Q9UPU5 whole entry): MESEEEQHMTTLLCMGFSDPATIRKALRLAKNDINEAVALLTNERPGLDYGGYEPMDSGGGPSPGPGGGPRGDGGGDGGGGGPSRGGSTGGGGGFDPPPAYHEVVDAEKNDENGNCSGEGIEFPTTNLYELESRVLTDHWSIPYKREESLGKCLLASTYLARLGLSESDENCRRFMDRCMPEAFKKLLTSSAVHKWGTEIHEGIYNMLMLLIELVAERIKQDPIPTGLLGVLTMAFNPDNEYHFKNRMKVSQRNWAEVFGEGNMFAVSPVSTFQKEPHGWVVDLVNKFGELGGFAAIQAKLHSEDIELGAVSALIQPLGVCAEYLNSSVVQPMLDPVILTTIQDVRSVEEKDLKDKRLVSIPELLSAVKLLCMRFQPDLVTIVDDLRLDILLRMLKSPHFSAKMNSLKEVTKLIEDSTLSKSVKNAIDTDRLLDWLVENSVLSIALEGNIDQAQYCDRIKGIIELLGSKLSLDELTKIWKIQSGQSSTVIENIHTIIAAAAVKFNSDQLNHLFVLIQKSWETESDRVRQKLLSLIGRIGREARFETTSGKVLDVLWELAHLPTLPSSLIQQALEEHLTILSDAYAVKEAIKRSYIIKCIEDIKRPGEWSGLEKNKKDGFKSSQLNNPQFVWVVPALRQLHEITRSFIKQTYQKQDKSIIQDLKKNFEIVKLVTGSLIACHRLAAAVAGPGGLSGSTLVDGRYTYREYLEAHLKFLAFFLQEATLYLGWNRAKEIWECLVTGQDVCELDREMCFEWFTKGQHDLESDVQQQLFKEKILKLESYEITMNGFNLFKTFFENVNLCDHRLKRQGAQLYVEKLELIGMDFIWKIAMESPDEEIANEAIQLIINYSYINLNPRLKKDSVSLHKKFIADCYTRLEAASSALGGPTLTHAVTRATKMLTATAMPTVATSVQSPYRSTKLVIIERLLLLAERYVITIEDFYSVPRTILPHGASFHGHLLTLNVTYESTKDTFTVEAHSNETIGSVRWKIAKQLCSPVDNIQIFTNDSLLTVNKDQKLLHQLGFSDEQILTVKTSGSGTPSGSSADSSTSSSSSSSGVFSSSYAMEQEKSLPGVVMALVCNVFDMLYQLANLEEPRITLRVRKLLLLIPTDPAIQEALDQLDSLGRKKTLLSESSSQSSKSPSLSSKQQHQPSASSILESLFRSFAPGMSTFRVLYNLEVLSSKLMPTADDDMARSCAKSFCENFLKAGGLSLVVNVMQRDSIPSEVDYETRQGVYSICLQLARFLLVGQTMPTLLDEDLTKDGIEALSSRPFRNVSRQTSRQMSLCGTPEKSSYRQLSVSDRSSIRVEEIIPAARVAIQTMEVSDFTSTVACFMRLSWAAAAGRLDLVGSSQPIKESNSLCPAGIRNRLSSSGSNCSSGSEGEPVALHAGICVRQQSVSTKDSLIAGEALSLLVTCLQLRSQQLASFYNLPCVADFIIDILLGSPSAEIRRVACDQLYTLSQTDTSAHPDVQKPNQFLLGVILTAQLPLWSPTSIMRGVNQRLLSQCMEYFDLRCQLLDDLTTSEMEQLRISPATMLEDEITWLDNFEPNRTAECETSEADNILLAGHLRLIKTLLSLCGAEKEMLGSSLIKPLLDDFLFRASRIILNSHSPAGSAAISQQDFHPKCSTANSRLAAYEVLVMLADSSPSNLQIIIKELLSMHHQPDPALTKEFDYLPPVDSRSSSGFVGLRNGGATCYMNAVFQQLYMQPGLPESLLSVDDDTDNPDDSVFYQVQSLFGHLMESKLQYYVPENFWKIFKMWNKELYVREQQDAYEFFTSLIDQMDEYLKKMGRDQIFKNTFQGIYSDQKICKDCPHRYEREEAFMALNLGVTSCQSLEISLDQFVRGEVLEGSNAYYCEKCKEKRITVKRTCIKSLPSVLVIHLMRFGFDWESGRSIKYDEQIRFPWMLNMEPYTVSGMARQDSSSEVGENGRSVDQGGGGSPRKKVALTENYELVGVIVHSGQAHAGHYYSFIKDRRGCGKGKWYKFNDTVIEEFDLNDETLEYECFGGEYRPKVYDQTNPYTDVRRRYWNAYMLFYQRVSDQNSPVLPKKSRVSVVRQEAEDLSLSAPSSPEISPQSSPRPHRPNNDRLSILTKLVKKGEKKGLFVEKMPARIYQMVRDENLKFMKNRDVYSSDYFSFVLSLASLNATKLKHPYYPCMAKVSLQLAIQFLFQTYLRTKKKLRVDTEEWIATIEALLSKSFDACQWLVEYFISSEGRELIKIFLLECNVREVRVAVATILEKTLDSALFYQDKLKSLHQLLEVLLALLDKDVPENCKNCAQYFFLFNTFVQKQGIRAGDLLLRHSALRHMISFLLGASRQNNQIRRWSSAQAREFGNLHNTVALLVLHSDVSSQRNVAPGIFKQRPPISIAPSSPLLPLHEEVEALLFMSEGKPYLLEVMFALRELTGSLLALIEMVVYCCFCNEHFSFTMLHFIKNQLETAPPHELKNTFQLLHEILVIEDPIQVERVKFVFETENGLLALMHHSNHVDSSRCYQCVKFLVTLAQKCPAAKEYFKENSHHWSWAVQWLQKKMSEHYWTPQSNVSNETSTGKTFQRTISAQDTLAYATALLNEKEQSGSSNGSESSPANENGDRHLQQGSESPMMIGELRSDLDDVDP
# Procedure, shortened: as §1
# USP25 = target: T2, USP25 (UniProt Q9UHP3)
# T2 sequence (whole entry): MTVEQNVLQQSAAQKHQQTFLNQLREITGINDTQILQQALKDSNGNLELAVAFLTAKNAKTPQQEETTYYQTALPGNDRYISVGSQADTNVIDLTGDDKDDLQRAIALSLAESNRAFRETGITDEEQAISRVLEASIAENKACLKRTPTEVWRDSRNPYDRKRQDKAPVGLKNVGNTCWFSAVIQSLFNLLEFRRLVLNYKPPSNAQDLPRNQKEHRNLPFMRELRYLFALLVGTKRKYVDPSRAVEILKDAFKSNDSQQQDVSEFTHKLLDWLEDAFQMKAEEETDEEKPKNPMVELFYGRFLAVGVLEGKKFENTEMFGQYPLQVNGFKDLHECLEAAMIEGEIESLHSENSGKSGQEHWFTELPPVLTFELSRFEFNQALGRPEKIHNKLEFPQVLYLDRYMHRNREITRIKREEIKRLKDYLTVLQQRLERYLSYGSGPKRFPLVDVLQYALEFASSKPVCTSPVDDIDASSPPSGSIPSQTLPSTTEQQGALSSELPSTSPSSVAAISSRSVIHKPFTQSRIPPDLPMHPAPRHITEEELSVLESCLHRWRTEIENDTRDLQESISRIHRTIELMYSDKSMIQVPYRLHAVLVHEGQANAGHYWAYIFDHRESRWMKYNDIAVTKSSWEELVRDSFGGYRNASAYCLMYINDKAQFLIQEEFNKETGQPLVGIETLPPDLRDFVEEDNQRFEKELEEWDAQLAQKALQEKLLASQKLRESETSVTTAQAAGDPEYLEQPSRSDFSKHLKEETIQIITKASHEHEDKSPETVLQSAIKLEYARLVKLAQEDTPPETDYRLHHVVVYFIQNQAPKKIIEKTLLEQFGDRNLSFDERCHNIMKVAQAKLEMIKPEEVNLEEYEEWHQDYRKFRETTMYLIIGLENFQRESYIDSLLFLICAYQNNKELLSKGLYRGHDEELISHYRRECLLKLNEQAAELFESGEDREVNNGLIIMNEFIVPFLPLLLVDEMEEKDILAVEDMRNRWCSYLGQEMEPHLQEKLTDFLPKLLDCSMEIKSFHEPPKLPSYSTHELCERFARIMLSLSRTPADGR
# Procedure, shortened: as §1
# USP28 = target: T3, USP28 (UniProt Q96RU2)
# T3 sequence (whole entry): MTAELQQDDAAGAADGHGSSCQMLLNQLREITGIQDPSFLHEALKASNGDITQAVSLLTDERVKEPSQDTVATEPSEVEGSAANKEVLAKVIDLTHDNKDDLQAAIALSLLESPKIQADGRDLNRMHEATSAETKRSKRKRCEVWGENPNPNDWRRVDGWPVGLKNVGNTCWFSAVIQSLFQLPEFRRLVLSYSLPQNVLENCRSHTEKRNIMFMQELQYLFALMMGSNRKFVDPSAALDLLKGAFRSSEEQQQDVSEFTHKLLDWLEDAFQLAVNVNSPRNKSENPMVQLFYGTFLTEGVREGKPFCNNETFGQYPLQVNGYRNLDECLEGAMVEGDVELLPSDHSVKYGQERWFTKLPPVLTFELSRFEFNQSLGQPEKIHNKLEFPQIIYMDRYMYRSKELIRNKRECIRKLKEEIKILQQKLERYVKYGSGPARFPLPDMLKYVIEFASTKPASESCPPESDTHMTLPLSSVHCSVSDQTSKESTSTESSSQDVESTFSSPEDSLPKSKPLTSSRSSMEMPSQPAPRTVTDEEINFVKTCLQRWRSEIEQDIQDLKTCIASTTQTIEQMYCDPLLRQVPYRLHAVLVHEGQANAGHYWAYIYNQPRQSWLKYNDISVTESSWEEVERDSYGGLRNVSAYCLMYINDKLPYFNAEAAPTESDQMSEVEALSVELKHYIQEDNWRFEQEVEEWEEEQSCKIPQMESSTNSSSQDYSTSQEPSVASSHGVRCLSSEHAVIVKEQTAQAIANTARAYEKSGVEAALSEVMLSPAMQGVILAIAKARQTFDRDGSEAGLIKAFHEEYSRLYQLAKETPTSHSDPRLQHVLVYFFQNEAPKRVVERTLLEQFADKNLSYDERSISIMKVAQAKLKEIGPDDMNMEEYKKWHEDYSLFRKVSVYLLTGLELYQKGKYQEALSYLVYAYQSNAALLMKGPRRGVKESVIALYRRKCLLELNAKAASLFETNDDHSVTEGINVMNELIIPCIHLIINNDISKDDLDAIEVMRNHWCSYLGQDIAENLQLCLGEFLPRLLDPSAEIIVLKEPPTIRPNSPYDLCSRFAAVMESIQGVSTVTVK
# Procedure, shortened: as §1
compound,measurement,setting,value
O=C(CCl)Nc1ccc(N2CCCC2=O)cc1,log2 ratio of Biotin-Ahx-Ub-VS probe labelling,USP19,-0.0288
same,log2 ratio of Biotin-Ahx-Ub-VS probe labelling,USP24,-0.284
same,log2 ratio of Biotin-Ahx-Ub-VS probe labelling,USP25,-1.8 (active)
same,log2 ratio of Biotin-Ahx-Ub-VS probe labelling,USP28,-1.25 (active)
